Assay [1] can be described thus: NCI Yeast Anticancer Drug Screen. Data for the rad50 strain (AID 155).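 Also: 0% = growth of vehicle-only cultures of the same strain.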 As to conditions: S. cerevisiae rad50 strain growth inhibition; at 50.0 µM; hits give high values. In short, it runs like this: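 Inhibition values express reduced yeast growth in compound-treated cultures relative to vehicle-treated controls.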
Assay [2] in a line: NCI Yeast Anticancer Drug Screen. Data for the mec2-1 strain (AID 157). The note with it: S. cerevisiae mec2-1 strain, at 50.0 µM, hits give high values. An outline of the steps:
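Vehicle-treated cultures served as reference for growth inhibition of compound-exposed mec2-1 yeast.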

Assay [3] in a line: NCI Yeast Anticancer Drug Screen. Data for the sgs1 mgt1 strain (AID 161).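 Also: 0% = growth of cultures given vehicle only.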 The note with it: S. cerevisiae sgs1 mgt1 strain, at 50.0 µM, hits give high values. In short, it runs like this:
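Read-out: growth inhibition vs vehicle controls. Cells: mutant yeast strain deficient in DNA damage repair.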

Assay [4] in a line: NCI Yeast Anticancer Drug Screen. Data for the cln2 rad14 strain (AID 165).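 Also: 0% = growth equal to vehicle treated cultures.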 The note with it: S. cerevisiae cln2 rad14 strain, at 50.0 µM, hits give high values. In short, it runs like this:
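Each compound was tested on cln2 rad14 yeast. Inhibition of growth was calculated against vehicle-exposed controls.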

The nature of assay [5]: NCI Yeast Anticancer Drug Screen. Data for the bub3 strain (AID 167). The note with it: S. cerevisiae bub3 mutant strain, at 50.0 µM, hits give high values. In short, it runs like this: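 Steps: expose the mutant yeast strain to compound; grow alongside vehicle-treated cultures; measure growth; express inhibition against the vehicle cultures.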
Assay [6] is described as follows: NCI Yeast Anticancer Drug Screen. Data for the mlh1 rad18 strain (AID 175). The note with it: S. cerevisiae mlh1 rad18 strain growth inhibition; at 50.0 µM; hits give high values. In short, it runs like this:
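Vehicle-treated cultures served as the reference for growth inhibition in a yeast strain carrying DNA damage repair alterations exposed to each compound.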

Compounds without any hit were thinned out: in the full panel of roughly 79,000, 15% have a hit. Values without a mark were called inactive. The source made the active and inactive calls. Rule as the data show it: active = growth inhibition above about 70%; inactive = the rest.

For the compound `CCCCOC(=O)c1ccc(NC(=O)Nc2cc([N+](=O)[O-])ccc2F)cc1`, the growth inhibition is 56.4% in assay [1]; 54.6% in assay [2]; 63% in assay [3]; 54.6% in assay [4]; 12.3% in assay [5]; 71.2% (active) in assay [6].

In the case of `O=S(Nc1ccc(Br)cc1)c1ccccc1` (configuration not stated), the growth inhibition in assay [1] is -3.5%; in assay [2], -0.35%; in assay [3] it was 5.65%; in assay [4], -8.2%; in assay [5], 3.4%; in assay [6], 1.55%.

Take `CCOC(=O)N1C=Cc2c(c3ccccc3n2C)N1C(=O)OCC`: the growth inhibition in assay [1] is 3.85%; in assay [2] it was 1%; in assay [3], 2.15%; in assay [4], -6.3%; in assay [5], 5.7%; in assay [6], -6.95%.

Take `COc1ccc2cc(C(C)C(=O)N3C(=O)OCC3(C)C)ccc2c1` (configuration not stated): the growth inhibition in assay [1] was 19.4%; in assay [2], -11.3%; in assay [3] it was 30.4%; in assay [4] it was -13.7%; in assay [5], -8.75%; in assay [6], 9.95%.

`NC(N)=NS(=O)(=O)c1ccc(N)cc1`: the growth inhibition was 45% in assay [1]; 23.9% in assay [2]; 26.4% in assay [3]; 14.3% in assay [4]; 13.3% in assay [5]; 13% in assay [6].

On to `COc1cc(C2c3cc4c(cc3OC(NC3CCCCC3)C2C)OCO4)cc(OC)c1OC` (configuration not stated), for which the growth inhibition is -0.35% in assay [1]; -9.4% in assay [2]; -2.4% in assay [3]; 27.8% in assay [4]; 24.6% in assay [5]; -20.9% in assay [6].

As for `CCCCCCC1NC(=S)N(c2ccccc2)C1=O` (configuration not stated), the growth inhibition in assay [1] is -12.1%; in assay [2], 0.5%; in assay [3] it was 48.5%; in assay [4], -5%; in assay [5], 21.2%; in assay [6], -6.2%.

`COc1cc(C(C)S(=O)(=O)O)ccc1O` (configuration not stated): the growth inhibition was -19.6% in assay [1]; 1.7% in assay [2]; 8.45% in assay [3]; -12.6% in assay [4]; 4.9% in assay [5]; -5.55% in assay [6].

As for `CC1CCC2C(C)(C)CC3(C)CCC1C23O` (configuration not stated), the growth inhibition is 29.9% in assay [1]; 45.5% in assay [2]; 81% (active) in assay [3]; 30.4% in assay [4]; 61.6% in assay [5]; 83.2% (active) in assay [6].

With `O=C1c2ccccc2C(=O)C1(c1ccccn1)[N+](=O)[O-]`, the growth inhibition is 5.55% in assay [1]; 1.45% in assay [2]; -0.2% in assay [3]; 2% in assay [4]; 13.6% in assay [5]; 3.95% in assay [6].

`Cc1cc(OCCBr)ccc1[N+](=O)[O-]`: the growth inhibition in assay [1] was -4.5%; in assay [2], 9.45%; in assay [3], -17.6%; in assay [4], -15.1%; in assay [5], 22.7%; in assay [6] it was 0.45%.

For the compound `CCCOc1ccc(C(=O)C(C(c2ccccc2)N2CCOCC2)N2CCOCC2)cc1` (configuration not stated), the growth inhibition in assay [1] was -71.2%; in assay [2], 22.5%; in assay [3], 21%; in assay [4], 36.7%; in assay [5], 35.8%; in assay [6] it was 54%.

`OC1c2c(ccc3ccccc23)CCC1N1CCCCC1` (configuration not stated): the growth inhibition in assay [1] is 12.6%; in assay [2], -4.45%; in assay [3] it was 0.9%; in assay [4], -34.5%; in assay [5] it was -13.4%; in assay [6] it was -5%.

Consider `Cc1cc(C(=O)CSC(=S)SC(C)(C)C)ccc1Cl`, for which the growth inhibition was 9.3% in assay [1]; -30.1% in assay [2]; -5.85% in assay [3]; 4.45% in assay [4]; -17.9% in assay [5]; -5.2% in assay [6].

As for `Cc1ccc(S(=O)(=O)NCC(=O)OCc2ccccc2)cc1`, the growth inhibition in assay [1] is 4.15%; in assay [2], 3.4%; in assay [3], 1.2%; in assay [4] it was -0.55%; in assay [5], 12.4%; in assay [6], 7.8%.

With `CC1(C)OCN(c2ccc(Cl)cc2)Cn2c1nc1ccccc12`, the growth inhibition is -6.65% in assay [1]; 8.2% in assay [2]; -22.8% in assay [3]; 2.5% in assay [4]; -25.9% in assay [5]; -9.25% in assay [6].

Regarding `C=CCc1c(O)c2ccccc2[nH]c1=O`, the growth inhibition in assay [1] was -5.35%; in assay [2] it was 15.6%; in assay [3], -25.9%; in assay [4] it was 12.7%; in assay [5], 4.45%; in assay [6], 1.5%.

In the case of `C(=N/N=C(/C(=N/N=C/c1ccccc1)c1ccccc1)c1ccccc1)\c1ccccc1`, the growth inhibition in assay [1] was 26.6%; in assay [2], 5%; in assay [3], 33.3%; in assay [4], 8.4%; in assay [5], 11.9%; in assay [6], 5.45%.

As for `COC1CCC2CC3(CCC2(C)C1O)OCCO3` (configuration not stated), the growth inhibition in assay [1] was 1.25%; in assay [2], 0.85%; in assay [3] it was -1.45%; in assay [4], -12.3%; in assay [5], 26.1%; in assay [6], -14.4%.

Turning to `CCCC(C)NC(=O)c1ccc(OCC)cc1` (configuration not stated), the growth inhibition in assay [1] is -12.6%; in assay [2], -3%; in assay [3] it was -4.95%; in assay [4] it was -44%; in assay [5], -12.3%; in assay [6] it was -3.85%.

`O=C(SCc1ccccc1)C(O)c1ccccc1` (configuration not stated): the growth inhibition was 1.95% in assay [1]; 6.9% in assay [2]; 15.7% in assay [3]; -24.6% in assay [4]; 19.3% in assay [5]; 5.2% in assay [6].

`O=C(O)c1ccc(C(=O)O)c(C(=O)O)c1.[NH-]C1CCCCC1[NH-].[Pd+2]`: the growth inhibition in assay [1] is 11.1%; in assay [2] it was 5.2%; in assay [3], 7.9%; in assay [4], 10.6%; in assay [5], 3.95%; in assay [6] it was 9.65%.

As for `C=CCSc1nc2ccc(NCn3c(=S)sc4cc([N+](=O)[O-])ccc43)cc2s1`, the growth inhibition in assay [1] was 12.6%; in assay [2], 14.4%; in assay [3] it was 30.9%; in assay [4], 14%; in assay [5], 3.4%; in assay [6] it was 31.9%.

On to `O=C1O/C(=C(/Cl)c2cccc3ccccc23)c2ccccc21`, for which the growth inhibition is -40.2% in assay [1]; -67.8% in assay [2]; -38.4% in assay [3]; 9.55% in assay [4]; -16.9% in assay [5]; -38% in assay [6].

With `CCCCCCCC(=O)OCC1OC(n2cc(F)c(=O)[nH]c2=O)C(NC(=O)OCc2ccccc2)C(O)C1O` (configuration not stated), the growth inhibition in assay [1] was -15.1%; in assay [2], -13.8%; in assay [3], -66.8%; in assay [4] it was -7.1%; in assay [5] it was -12.4%; in assay [6], -17.6%.

As for `N#C/C(=C\c1c[nH]c2ccccc12)c1ccc([N+](=O)[O-])cc1`, the growth inhibition was -13.9% in assay [1]; -10% in assay [2]; 5.45% in assay [3]; 3.45% in assay [4]; -5.2% in assay [5]; -4.1% in assay [6].

Take `COc1ccc(/C=C2\N=C(c3cc(OC)c(OC)c(OC)c3)OC2=O)cc1Br`: the growth inhibition in assay [1] is -6.95%; in assay [2] it was -6.7%; in assay [3] it was 21.6%; in assay [4] it was -0.4%; in assay [5], 6.2%; in assay [6] it was 2.1%.

As for `Cc1ccccc1N(C(=O)C(=O)O)c1ccccc1C`, the growth inhibition in assay [1] is 1.35%; in assay [2], 7.75%; in assay [3], 8%; in assay [4] it was 7.95%; in assay [5] it was -0.5%; in assay [6] it was 0.15%.

With `Cc1ccc(S(=O)(=O)N(CC(O)c2ccccc2)CC(O)c2ccccc2)cc1` (configuration not stated), the growth inhibition was -3.95% in assay [1]; -1.7% in assay [2]; -18.2% in assay [3]; 3.5% in assay [4]; 3.95% in assay [5]; -8% in assay [6].

`COc1cccc(NC(=O)C(=O)C(C(C)=O)c2nc3ccc(Cl)cc3[nH]c2=O)c1` (configuration not stated): the growth inhibition was -16.3% in assay [1]; 3.7% in assay [2]; -19.2% in assay [3]; 15.4% in assay [4]; 2.25% in assay [5]; -5.4% in assay [6].

As to `Cn1nc(-c2ccccc2)c2c(/C=C/c3ccc(F)cc3)onc2c1=O`, the growth inhibition in assay [1] is -14.4%; in assay [2], -17.9%; in assay [3], 8.55%; in assay [4], 8.35%; in assay [5], 0.05%; in assay [6], -15.3%.

For the compound `CC12CC(=O)C3C(CCC4=CC(=O)CCC43C)C1CC=C2CC(=O)O` (configuration not stated), the growth inhibition is -4.8% in assay [1]; 1.15% in assay [2]; -23.4% in assay [3]; -3.85% in assay [4]; -5.15% in assay [5]; -11.2% in assay [6].

For `CCC(CC)C(=O)NC(O)C(Cl)(Cl)C(C)Cl` (configuration not stated), the growth inhibition in assay [1] is 3.8%; in assay [2] it was 27.1%; in assay [3], 0.55%; in assay [4], 20.3%; in assay [5] it was 6.65%; in assay [6], 14.6%.

Consider `CCCCCCCCC1=C(CCCCCCC(=O)OC)[14CH2]1`, for which the growth inhibition in assay [1] was 0.25%; in assay [2], 16.6%; in assay [3], -11.2%; in assay [4], 43.4%; in assay [5] it was 3%; in assay [6], 24.5%.

For `CCOC(=O)c1cnc2cc3c(cc2c1Nc1cccc(C)c1C)OCO3`, the growth inhibition in assay [1] is -9.9%; in assay [2], -7.35%; in assay [3], -16.4%; in assay [4] it was -13%; in assay [5], 3.5%; in assay [6] it was -6.6%.

Consider `Cc1ccc2c(c1)CCC(=O)O2`, for which the growth inhibition was 11.4% in assay [1]; 0% in assay [2]; -1.75% in assay [3]; -17.2% in assay [4]; 10.4% in assay [5]; 3.4% in assay [6].

Take `Cc1ccc(C(=O)c2ccccc2Cc2ccc3ccccc3c2)cc1`: the growth inhibition in assay [1] is 13.8%; in assay [2], 0.8%; in assay [3] it was 6.3%; in assay [4], 1.35%; in assay [5], 61.2%; in assay [6] it was -0.25%.

Values taken from PubChem BioAssay (NCI).
